In the supplement of paper PMC11732987, “Enantioselective OTUD7B fragment discovery through chemoproteomics screening and high-throughput optimisation” (Communications Chemistry, 2025):
Values without a mark were called inactive.

Tests used:
Assay in all cases: log2 ratio of Biotin-Ahx-Ub-VS probe labelling (fragment/DMSO); higher = less target engagement (more negative = stronger competition), active = hit call of the paper (q ≤ 0.05, log2 ratio ≤ -1)
Conditions in all cases: compound concentration: 200 uM; treatment time: 3 h
OTUD6B = target: T1, OTUD6B (UniProt Q8N6M0)
T1 sequence (whole entry): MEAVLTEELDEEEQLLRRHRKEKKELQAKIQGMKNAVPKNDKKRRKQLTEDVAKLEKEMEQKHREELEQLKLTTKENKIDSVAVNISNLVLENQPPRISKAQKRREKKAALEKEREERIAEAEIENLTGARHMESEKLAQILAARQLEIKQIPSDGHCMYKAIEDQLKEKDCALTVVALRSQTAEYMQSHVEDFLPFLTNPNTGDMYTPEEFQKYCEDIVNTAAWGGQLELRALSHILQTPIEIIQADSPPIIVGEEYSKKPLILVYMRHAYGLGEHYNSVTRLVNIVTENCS
Procedure, shortened: (§1)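 Labelling with Biotin-Ahx-Ub-VS (0.5 µM final, 1 h) followed a 3 h triplicate treatment of HEK293T lysate (495 µg per sample, Tris/CHAPS/IGEPAL buffer with protease inhibitors) with fragment at 200 µM or vehicle. Labelled DUBs were NeutrAvidin-enriched, digested with LysC and trypsin, and run by diaPASEF LC-MS/MS. The values, average log2 fragment/vehicle ratios by unpaired t-test, come from global-median-normalised Spectronaut label-free quantities. Proteins with ≥2 unique peptides were used.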

OTUD7B = target: T2, OTUD7B (UniProt Q6GQQ9)
T2 sequence (whole entry): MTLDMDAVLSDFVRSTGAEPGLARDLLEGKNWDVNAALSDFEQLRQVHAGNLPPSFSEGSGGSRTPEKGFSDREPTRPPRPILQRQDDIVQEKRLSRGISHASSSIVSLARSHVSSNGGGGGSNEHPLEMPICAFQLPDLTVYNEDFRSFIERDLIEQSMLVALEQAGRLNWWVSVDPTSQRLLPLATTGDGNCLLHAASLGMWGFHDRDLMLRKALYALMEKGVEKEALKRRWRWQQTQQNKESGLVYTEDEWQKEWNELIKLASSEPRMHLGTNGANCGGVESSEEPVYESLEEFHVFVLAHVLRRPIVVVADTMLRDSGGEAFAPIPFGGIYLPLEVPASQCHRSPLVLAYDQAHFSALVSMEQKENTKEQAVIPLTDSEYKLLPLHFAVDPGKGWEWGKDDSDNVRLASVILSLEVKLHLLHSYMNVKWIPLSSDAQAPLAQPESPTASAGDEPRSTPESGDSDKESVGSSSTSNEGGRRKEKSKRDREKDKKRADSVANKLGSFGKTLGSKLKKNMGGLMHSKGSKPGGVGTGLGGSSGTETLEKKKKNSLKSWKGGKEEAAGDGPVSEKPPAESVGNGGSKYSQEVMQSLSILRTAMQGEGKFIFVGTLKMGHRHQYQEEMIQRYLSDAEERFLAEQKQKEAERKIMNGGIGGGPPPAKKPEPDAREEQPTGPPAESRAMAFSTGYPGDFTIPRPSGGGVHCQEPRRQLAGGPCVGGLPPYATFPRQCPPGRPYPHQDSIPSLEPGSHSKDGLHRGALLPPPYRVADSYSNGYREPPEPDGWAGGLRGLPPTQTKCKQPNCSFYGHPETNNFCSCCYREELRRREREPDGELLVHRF
Procedure, shortened: as §1

PRPF8 = PRPF8 (UniProt Q6P2Q9)
Procedure, shortened: as §1

PSMD7 = target: T3, PSMD7 (UniProt P51665)
T3 sequence (whole entry): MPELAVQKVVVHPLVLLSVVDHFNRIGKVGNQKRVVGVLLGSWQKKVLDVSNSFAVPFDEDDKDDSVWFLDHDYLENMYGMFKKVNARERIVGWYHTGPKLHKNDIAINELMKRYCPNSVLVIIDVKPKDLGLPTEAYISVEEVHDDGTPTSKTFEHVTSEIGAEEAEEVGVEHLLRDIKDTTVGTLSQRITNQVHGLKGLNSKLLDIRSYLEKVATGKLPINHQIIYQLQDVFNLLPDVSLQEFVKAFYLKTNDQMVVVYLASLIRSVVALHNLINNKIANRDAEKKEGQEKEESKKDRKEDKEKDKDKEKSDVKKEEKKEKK
Procedure, shortened: as §1

UCHL1 = UCHL1 (UniProt P09936)
Chain of UCHL1 (P09936 whole entry, looked up): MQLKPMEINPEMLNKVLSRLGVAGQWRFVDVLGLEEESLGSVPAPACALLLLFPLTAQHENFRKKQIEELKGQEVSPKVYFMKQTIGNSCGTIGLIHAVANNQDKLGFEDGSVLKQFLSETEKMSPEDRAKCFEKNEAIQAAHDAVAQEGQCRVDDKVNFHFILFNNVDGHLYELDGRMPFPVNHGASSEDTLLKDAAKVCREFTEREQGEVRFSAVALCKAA
Procedure, shortened: as §1

UCHL3 = target: T4, UCHL3 (UniProt P15374)
T4 sequence (whole entry): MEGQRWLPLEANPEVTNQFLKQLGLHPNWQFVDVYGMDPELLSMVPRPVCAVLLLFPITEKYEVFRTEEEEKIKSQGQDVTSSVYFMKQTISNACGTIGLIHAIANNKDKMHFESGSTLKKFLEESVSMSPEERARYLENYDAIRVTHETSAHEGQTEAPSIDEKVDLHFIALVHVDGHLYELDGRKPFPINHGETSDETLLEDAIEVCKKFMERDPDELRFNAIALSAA
Procedure, shortened: as §1

UCHL5 = target: T5, UCHL5 (UniProt Q9Y5K5)
T5 sequence (whole entry): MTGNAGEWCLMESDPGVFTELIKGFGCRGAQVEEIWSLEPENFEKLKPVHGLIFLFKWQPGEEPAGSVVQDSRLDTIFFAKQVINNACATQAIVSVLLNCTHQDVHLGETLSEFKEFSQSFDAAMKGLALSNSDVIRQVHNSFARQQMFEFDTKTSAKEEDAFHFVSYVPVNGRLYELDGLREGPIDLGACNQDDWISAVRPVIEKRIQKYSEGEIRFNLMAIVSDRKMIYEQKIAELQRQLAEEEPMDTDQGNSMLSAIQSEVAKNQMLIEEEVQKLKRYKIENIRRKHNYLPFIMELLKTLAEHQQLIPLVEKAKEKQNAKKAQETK
Procedure, shortened: as §1

USP10 = USP10 (UniProt Q14694)
Chain of USP10 (Q14694 whole entry): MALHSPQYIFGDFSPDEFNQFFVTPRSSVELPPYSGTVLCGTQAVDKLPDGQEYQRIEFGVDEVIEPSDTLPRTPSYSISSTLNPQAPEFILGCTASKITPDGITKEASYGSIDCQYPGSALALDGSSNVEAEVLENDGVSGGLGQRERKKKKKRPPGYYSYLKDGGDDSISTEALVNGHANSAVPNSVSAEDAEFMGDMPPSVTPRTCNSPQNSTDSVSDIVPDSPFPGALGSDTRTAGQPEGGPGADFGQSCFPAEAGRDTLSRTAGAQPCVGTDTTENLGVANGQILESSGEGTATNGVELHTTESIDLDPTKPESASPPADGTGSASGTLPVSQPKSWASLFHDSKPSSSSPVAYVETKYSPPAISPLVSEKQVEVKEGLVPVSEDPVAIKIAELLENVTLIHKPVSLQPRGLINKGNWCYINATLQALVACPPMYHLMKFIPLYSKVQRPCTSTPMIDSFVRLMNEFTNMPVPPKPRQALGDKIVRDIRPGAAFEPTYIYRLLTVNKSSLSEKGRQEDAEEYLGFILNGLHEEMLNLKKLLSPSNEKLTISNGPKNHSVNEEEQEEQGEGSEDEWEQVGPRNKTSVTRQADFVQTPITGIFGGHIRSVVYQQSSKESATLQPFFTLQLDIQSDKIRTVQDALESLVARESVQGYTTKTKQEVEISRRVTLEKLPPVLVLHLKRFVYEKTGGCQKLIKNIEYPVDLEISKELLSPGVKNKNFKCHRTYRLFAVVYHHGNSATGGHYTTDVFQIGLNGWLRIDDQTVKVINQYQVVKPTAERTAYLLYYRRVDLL
Procedure, shortened: as §1

USP15 = target: T6, USP15 (UniProt Q9Y4E8)
T6 sequence (whole entry): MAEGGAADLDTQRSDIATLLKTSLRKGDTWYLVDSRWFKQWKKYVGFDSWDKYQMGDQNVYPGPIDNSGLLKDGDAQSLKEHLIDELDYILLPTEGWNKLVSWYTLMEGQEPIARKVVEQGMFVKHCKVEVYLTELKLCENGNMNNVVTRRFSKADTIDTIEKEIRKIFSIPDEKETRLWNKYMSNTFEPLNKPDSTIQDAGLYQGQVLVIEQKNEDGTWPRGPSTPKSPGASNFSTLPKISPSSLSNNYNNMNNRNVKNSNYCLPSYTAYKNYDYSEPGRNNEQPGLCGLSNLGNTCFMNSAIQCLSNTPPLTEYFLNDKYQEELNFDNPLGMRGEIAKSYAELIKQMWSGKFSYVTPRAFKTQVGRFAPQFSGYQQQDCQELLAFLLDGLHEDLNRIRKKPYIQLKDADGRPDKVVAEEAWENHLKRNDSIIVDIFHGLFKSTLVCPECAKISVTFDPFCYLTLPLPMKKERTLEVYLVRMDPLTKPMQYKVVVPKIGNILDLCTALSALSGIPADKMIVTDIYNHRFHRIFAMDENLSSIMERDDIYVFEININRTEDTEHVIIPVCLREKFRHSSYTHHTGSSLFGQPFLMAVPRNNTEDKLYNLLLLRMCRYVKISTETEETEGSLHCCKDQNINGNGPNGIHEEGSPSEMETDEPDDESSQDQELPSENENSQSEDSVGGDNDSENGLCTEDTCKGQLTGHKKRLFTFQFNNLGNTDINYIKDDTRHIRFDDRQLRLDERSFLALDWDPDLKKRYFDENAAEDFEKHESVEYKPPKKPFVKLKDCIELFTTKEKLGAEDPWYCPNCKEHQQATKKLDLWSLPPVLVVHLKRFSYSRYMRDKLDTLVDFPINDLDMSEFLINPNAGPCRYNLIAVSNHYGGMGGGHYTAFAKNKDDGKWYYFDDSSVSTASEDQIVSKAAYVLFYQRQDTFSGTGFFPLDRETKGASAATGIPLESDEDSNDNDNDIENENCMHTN
Procedure, shortened: as §1

USP16 = USP16 (UniProt Q9Y5T5)
Chain of USP16 (Q9Y5T5 whole entry, looked up): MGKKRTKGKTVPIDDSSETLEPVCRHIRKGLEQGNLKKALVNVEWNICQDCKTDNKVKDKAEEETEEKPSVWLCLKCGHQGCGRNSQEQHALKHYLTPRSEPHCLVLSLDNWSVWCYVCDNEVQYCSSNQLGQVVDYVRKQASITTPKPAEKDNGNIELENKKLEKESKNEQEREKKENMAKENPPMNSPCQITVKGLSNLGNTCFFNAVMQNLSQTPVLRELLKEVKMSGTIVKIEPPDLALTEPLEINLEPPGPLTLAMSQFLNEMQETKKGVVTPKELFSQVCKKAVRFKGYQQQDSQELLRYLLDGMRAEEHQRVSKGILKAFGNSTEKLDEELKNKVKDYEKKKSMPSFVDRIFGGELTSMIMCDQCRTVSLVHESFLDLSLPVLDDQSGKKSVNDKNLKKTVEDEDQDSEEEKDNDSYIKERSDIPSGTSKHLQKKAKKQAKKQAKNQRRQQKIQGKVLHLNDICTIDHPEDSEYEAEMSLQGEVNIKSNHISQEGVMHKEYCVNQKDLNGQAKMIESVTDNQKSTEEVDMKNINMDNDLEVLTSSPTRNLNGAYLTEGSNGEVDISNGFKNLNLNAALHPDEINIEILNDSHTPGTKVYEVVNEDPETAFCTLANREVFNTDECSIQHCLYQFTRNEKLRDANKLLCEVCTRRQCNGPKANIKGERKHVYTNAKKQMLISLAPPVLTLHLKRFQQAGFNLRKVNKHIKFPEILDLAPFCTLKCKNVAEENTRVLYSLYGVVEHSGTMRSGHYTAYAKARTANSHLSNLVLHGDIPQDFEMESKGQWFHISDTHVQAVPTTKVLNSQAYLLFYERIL
Procedure, shortened: as §1

Q: Which results are given for `COc1ccc(Cl)cc1NC(=O)CCl`?
A: log2 ratio of Biotin-Ahx-Ub-VS probe labelling (OTUD6B): -0.594; log2 ratio of Biotin-Ahx-Ub-VS probe labelling (OTUD7B): -1.29 (active); log2 ratio of Biotin-Ahx-Ub-VS probe labelling (PRPF8): -0.0117; log2 ratio of Biotin-Ahx-Ub-VS probe labelling (PSMD7): -0.241; log2 ratio of Biotin-Ahx-Ub-VS probe labelling (UCHL1): -1.01 (active); log2 ratio of Biotin-Ahx-Ub-VS probe labelling (UCHL3): -0.0348; log2 ratio of Biotin-Ahx-Ub-VS probe labelling (UCHL5): -0.501; log2 ratio of Biotin-Ahx-Ub-VS probe labelling (USP10): -0.263; log2 ratio of Biotin-Ahx-Ub-VS probe labelling (USP15): -0.674; log2 ratio of Biotin-Ahx-Ub-VS probe labelling (USP16): -0.286
